Source: PubChem BioAssay (NCI)
Compounds without any hit were thinned out: in the full panel of roughly 79,000, 15% have a hit. Unmarked numbers belong to inactive results. Activity calls are given as the source filed them. No stated cut-off is given here; in the data, active means growth inhibition above about 70%; inactive means the rest.

Tests used:
[1] = NCI Yeast Anticancer Drug Screen. Data for the rad50 strain (AID 155);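 further: 0% = growth of vehicle-only cultures of the same strain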; settings: S. cerevisiae rad50 strain growth inhibition; at 50.0 µM; stronger effect = higher value
In short: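 A DNA repair-deficient yeast mutant serves as the test organism; compound-induced growth inhibition is calculated against vehicle-treated cells.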

[2] = NCI Yeast Anticancer Drug Screen. Data for the mec2-1 strain (AID 157); settings: S. cerevisiae mec2-1 strain, at 50.0 µM, stronger effect = higher value
In short: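 Vehicle-treated cultures served as reference for growth inhibition of compound-exposed mec2-1 yeast.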

[3] = NCI Yeast Anticancer Drug Screen. Data for the sgs1 mgt1 strain (AID 161);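 further: 0% = growth of cultures given vehicle only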; settings: S. cerevisiae sgs1 mgt1 strain, at 50.0 µM, stronger effect = higher value
In short: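 Inhibition of yeast growth, normalised to vehicle-treated controls, is reported for a strain bearing genetic alterations in DNA damage repair.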

[4] = NCI Yeast Anticancer Drug Screen. Data for the cln2 rad14 strain (AID 165);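 further: 0% = growth equal to vehicle treated cultures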; settings: S. cerevisiae cln2 rad14 strain, at 50.0 µM, stronger effect = higher value
In short: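 Each compound was tested on cln2 rad14 yeast. Inhibition of growth was calculated against vehicle-exposed controls.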

[5] = NCI Yeast Anticancer Drug Screen. Data for the bub3 strain (AID 167); settings: S. cerevisiae bub3 mutant strain, at 50.0 µM, stronger effect = higher value
In short: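 Inhibition values come from growth of compound-treated mutant yeast normalised to vehicle-treated controls.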

[6] = NCI Yeast Anticancer Drug Screen. Data for the mlh1 rad18 strain (AID 175); settings: S. cerevisiae mlh1 rad18 strain growth inhibition; at 50.0 µM; stronger effect = higher value
In short: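 Vehicle-treated cultures served as the reference for growth inhibition in a yeast strain carrying DNA damage repair alterations exposed to each compound.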

**Q.** Which growth inhibition [1] does the source give for `CC(C)/C(Cl)=N/OC(=O)Nc1ccc(Cl)c(Cl)c1` here?
**A.** The growth inhibition was 85.5% (active).

**Q.** And the growth inhibition [2]?
**A.** The growth inhibition was 90.8% (active).

**Q.** What about the growth inhibition [3] of the same molecule?
**A.** Its growth inhibition is 92.3% (active).

**Q.** What about the growth inhibition [4] of the same molecule?
**A.** The growth inhibition was 84.8% (active).

**Q.** What about the growth inhibition [5] of the same molecule?
**A.** Its growth inhibition is 88.9% (active).

**Q.** And the growth inhibition [6]?
**A.** Its growth inhibition is 82.8% (active).

**Q.** Which growth inhibition [1] does the source give for `Cc1c(-c2ccccc2)c(-c2ccccc2)c(C)c(-c2ccc3c(c2)CCCC3)c1-c1ccccc1` here?
**A.** Its growth inhibition is -15%.

**Q.** What about the growth inhibition [2] of the same molecule?
**A.** Its growth inhibition is -3.35%.

**Q.** And the growth inhibition [3]?
**A.** The growth inhibition was -33.2%.

**Q.** And the growth inhibition [4]?
**A.** Its growth inhibition is 1.75%.

**Q.** And the growth inhibition [5]?
**A.** Its growth inhibition is 22.2%.

**Q.** And the growth inhibition [6]?
**A.** Its growth inhibition is -16.7%.

**Q.** For `CC(C)(C)SC(=S)SCC(=O)c1cc2cc(Br)ccc2o1`, which growth inhibition [1] is on record?
**A.** The growth inhibition was -19.7%.

**Q.** What about the growth inhibition [2] of the same molecule?
**A.** Its growth inhibition is -25.6%.

**Q.** And the growth inhibition [3]?
**A.** The growth inhibition was -11.5%.

**Q.** And the growth inhibition [4]?
**A.** Its growth inhibition is -3.25%.

**Q.** And the growth inhibition [5]?
**A.** Its growth inhibition is -16.9%.

**Q.** And the growth inhibition [6]?
**A.** Its growth inhibition is -8.5%.

**Q.** What does the source list for `CC(C)=CC1CCc2ccccc2N1S(=O)(=O)c1ccc(C)cc1` (stereo unspecified)?
**A.** growth inhibition [1]: 31.8%; growth inhibition [2]: 0.25%; growth inhibition [3]: -14.9%; growth inhibition [4]: -8.7%; growth inhibition [5]: -31.7%; growth inhibition [6]: -22.6%

**Q.** For `O=[N+]([O-])c1ccc2oc(=Nc3ccccc3)c(Nc3ccccc3)nc2c1`, which growth inhibition [1] is on record?
**A.** The growth inhibition was -21.4%.

**Q.** What about the growth inhibition [2] of the same molecule?
**A.** Its growth inhibition is 11.4%.

**Q.** What about the growth inhibition [3] of the same molecule?
**A.** The growth inhibition was -18.6%.

**Q.** What about the growth inhibition [4] of the same molecule?
**A.** The growth inhibition was 15.9%.

**Q.** And the growth inhibition [5]?
**A.** Its growth inhibition is 6.75%.

**Q.** What about the growth inhibition [6] of the same molecule?
**A.** The growth inhibition was 6.25%.

**Q.** Which results are given for `CCOC(=O)c1[nH]n(-c2ccccc2)c(=O)c1/C=N/C(=S)NCCc1ccc(OC)c(OC)c1`?
**A.** growth inhibition [1]: 2.05%; growth inhibition [2]: -0.6%; growth inhibition [3]: 5.4%; growth inhibition [4]: -10.8%; growth inhibition [5]: -21%; growth inhibition [6]: 13.2%

**Q.** Which results are given for `CCCCCCCCCCCCCCC(=O)Cl`?
**A.** growth inhibition [1]: 9%; growth inhibition [2]: 7.25%; growth inhibition [3]: 5.8%; growth inhibition [4]: 8.2%; growth inhibition [5]: -9.95%; growth inhibition [6]: 8.85%

**Q.** Which growth inhibition [1] does the source give for `C=CCc1c(Cl)nc(Cl)nc1Cl` here?
**A.** Its growth inhibition is -14.8%.

**Q.** And the growth inhibition [2]?
**A.** The growth inhibition was 22.6%.

**Q.** And the growth inhibition [3]?
**A.** Its growth inhibition is 10.3%.

**Q.** What about the growth inhibition [4] of the same molecule?
**A.** Its growth inhibition is -69.2%.

**Q.** And the growth inhibition [5]?
**A.** Its growth inhibition is 7.1%.

**Q.** What about the growth inhibition [6] of the same molecule?
**A.** The growth inhibition was -23.6%.

**Q.** For `CC(=O)c1cccc(NC(=O)N2CCN(c3ccccc3)CC2)c1`, which growth inhibition [1] is on record?
**A.** The growth inhibition was 11.4%.

**Q.** What about the growth inhibition [2] of the same molecule?
**A.** Its growth inhibition is 34%.

**Q.** And the growth inhibition [3]?
**A.** The growth inhibition was 20%.

**Q.** And the growth inhibition [4]?
**A.** Its growth inhibition is 1.25%.

**Q.** And the growth inhibition [5]?
**A.** Its growth inhibition is 23.9%.

**Q.** And the growth inhibition [6]?
**A.** Its growth inhibition is 16.6%.

**Q.** With `O=C1/C(=C/c2ccc(Cl)cc2)Oc2ccccc21` as the molecule, how does the growth inhibition [1] read?
**A.** The growth inhibition was -31.4%.

**Q.** What about the growth inhibition [2] of the same molecule?
**A.** Its growth inhibition is -7.05%.

**Q.** And the growth inhibition [3]?
**A.** The growth inhibition was -18.9%.

**Q.** What about the growth inhibition [4] of the same molecule?
**A.** The growth inhibition was 1.4%.

**Q.** What about the growth inhibition [5] of the same molecule?
**A.** Its growth inhibition is -8.1%.

**Q.** And the growth inhibition [6]?
**A.** Its growth inhibition is -19.6%.

**Q.** With `Cc1sc2ncnc(Cl)c2c1C` as the molecule, how does the growth inhibition [1] read?
**A.** The growth inhibition was 1.95%.

**Q.** What about the growth inhibition [2] of the same molecule?
**A.** The growth inhibition was 13.2%.

**Q.** And the growth inhibition [3]?
**A.** The growth inhibition was -1.4%.

**Q.** And the growth inhibition [4]?
**A.** The growth inhibition was -23%.

**Q.** What about the growth inhibition [5] of the same molecule?
**A.** Its growth inhibition is 4.45%.

**Q.** And the growth inhibition [6]?
**A.** The growth inhibition was 4.05%.

**Q.** Which growth inhibition [1] does the source give for `CC1CCC2(CC1)N=C1CCC(C)CC1C1(CCC(C)CC1)N2` (stereo unspecified) here?
**A.** The growth inhibition was -22.4%.

**Q.** And the growth inhibition [2]?
**A.** The growth inhibition was 0.25%.

**Q.** And the growth inhibition [3]?
**A.** The growth inhibition was -32.9%.

**Q.** What about the growth inhibition [4] of the same molecule?
**A.** The growth inhibition was -23.1%.

**Q.** And the growth inhibition [5]?
**A.** Its growth inhibition is -13.2%.

**Q.** What about the growth inhibition [6] of the same molecule?
**A.** The growth inhibition was -11.1%.

**Q.** With `CC1CCCCN1P(N1CCCCC1C)N1CCCCC1C` (stereo unspecified) as the molecule, how does the growth inhibition [1] read?
**A.** Its growth inhibition is 36.4%.

**Q.** What about the growth inhibition [2] of the same molecule?
**A.** The growth inhibition was 20.4%.

**Q.** And the growth inhibition [3]?
**A.** The growth inhibition was 29%.

**Q.** And the growth inhibition [4]?
**A.** The growth inhibition was 25.6%.

**Q.** And the growth inhibition [5]?
**A.** Its growth inhibition is 23.4%.

**Q.** What about the growth inhibition [6] of the same molecule?
**A.** The growth inhibition was 33.5%.

**Q.** With `COC(=O)C1C(C(=O)OC)C2(C)C(=O)C1(C)C(c1ccccc1)=C2c1ccccc1` (stereo unspecified) as the molecule, how does the growth inhibition [1] read?
**A.** The growth inhibition was -0.7%.

**Q.** What about the growth inhibition [2] of the same molecule?
**A.** Its growth inhibition is 2.55%.

**Q.** And the growth inhibition [3]?
**A.** Its growth inhibition is -5.4%.

**Q.** And the growth inhibition [4]?
**A.** The growth inhibition was -12.3%.

**Q.** And the growth inhibition [5]?
**A.** Its growth inhibition is 1.15%.

**Q.** And the growth inhibition [6]?
**A.** Its growth inhibition is 5.15%.

**Q.** Which results are given for `Cn1c(=O)c2c(nc(Cl)n2Cc2ccccc2)n(C)c1=O`?
**A.** growth inhibition [1]: -39.8%; growth inhibition [2]: 5.1%; growth inhibition [3]: -14.6%; growth inhibition [4]: 23.6%; growth inhibition [5]: 0.8%; growth inhibition [6]: 21.4%

**Q.** For `C=CCCCCCCCCC(=O)NCc1ccncc1`, which growth inhibition [1] is on record?
**A.** Its growth inhibition is 56.2%.

**Q.** What about the growth inhibition [2] of the same molecule?
**A.** Its growth inhibition is 29.2%.

**Q.** What about the growth inhibition [3] of the same molecule?
**A.** Its growth inhibition is 59.5%.

**Q.** And the growth inhibition [4]?
**A.** The growth inhibition was 50.4%.

**Q.** And the growth inhibition [5]?
**A.** The growth inhibition was 41.7%.

**Q.** What about the growth inhibition [6] of the same molecule?
**A.** The growth inhibition was 86.7% (active).

**Q.** With `Clc1ccc(CN2COc3c(ccc4ccccc34)C2)cc1Cl` as the molecule, how does the growth inhibition [1] read?
**A.** Its growth inhibition is 1.65%.

**Q.** What about the growth inhibition [2] of the same molecule?
**A.** The growth inhibition was 15.2%.

**Q.** And the growth inhibition [3]?
**A.** Its growth inhibition is 17.6%.

**Q.** And the growth inhibition [4]?
**A.** Its growth inhibition is 9.65%.

**Q.** What about the growth inhibition [5] of the same molecule?
**A.** Its growth inhibition is 7.1%.

**Q.** And the growth inhibition [6]?
**A.** Its growth inhibition is 13.8%.

**Q.** With `CCCC(P(=O)(c1ccccc1)c1ccccc1)[P+](CC)(c1ccccc1)c1ccccc1` (stereo unspecified) as the molecule, how does the growth inhibition [1] read?
**A.** The growth inhibition was 84.6% (active).

**Q.** And the growth inhibition [2]?
**A.** The growth inhibition was 78.2% (active).

**Q.** What about the growth inhibition [3] of the same molecule?
**A.** The growth inhibition was 85.9% (active).

**Q.** What about the growth inhibition [4] of the same molecule?
**A.** The growth inhibition was 54.6%.

**Q.** And the growth inhibition [5]?
**A.** Its growth inhibition is 81.7% (active).

**Q.** What about the growth inhibition [6] of the same molecule?
**A.** The growth inhibition was 77.8% (active).

**Q.** With `CCCC(C)CCCC(=O)c1ccc2cc(OC)ccc2c1` (stereo unspecified) as the molecule, how does the growth inhibition [1] read?
**A.** The growth inhibition was -34.2%.

**Q.** And the growth inhibition [2]?
**A.** Its growth inhibition is -16.8%.

**Q.** And the growth inhibition [3]?
**A.** The growth inhibition was -14.5%.

**Q.** What about the growth inhibition [4] of the same molecule?
**A.** Its growth inhibition is -33.3%.

**Q.** And the growth inhibition [5]?
**A.** The growth inhibition was -2%.

**Q.** And the growth inhibition [6]?
**A.** Its growth inhibition is -29.9%.

**Q.** For `C=CCCCCC1CCC2CCC(CCCCC=C)N12` (stereo unspecified), which growth inhibition [1] is on record?
**A.** Its growth inhibition is 40.8%.

**Q.** What about the growth inhibition [2] of the same molecule?
**A.** Its growth inhibition is 28.4%.

**Q.** And the growth inhibition [3]?
**A.** Its growth inhibition is 38.6%.

**Q.** What about the growth inhibition [4] of the same molecule?
**A.** The growth inhibition was 42.5%.

**Q.** And the growth inhibition [5]?
**A.** Its growth inhibition is 49.4%.

**Q.** And the growth inhibition [6]?
**A.** Its growth inhibition is 35.9%.

**Q.** Which growth inhibition [1] does the source give for `CCCN=C(N)NC#N` here?
**A.** Its growth inhibition is 16.9%.

**Q.** And the growth inhibition [2]?
**A.** Its growth inhibition is 0.8%.

**Q.** What about the growth inhibition [3] of the same molecule?
**A.** Its growth inhibition is -2.4%.

**Q.** And the growth inhibition [4]?
**A.** The growth inhibition was 7.85%.

**Q.** And the growth inhibition [5]?
**A.** Its growth inhibition is -16.6%.

**Q.** And the growth inhibition [6]?
**A.** The growth inhibition was 15.1%.
